Data as given in the supplement of paper PMC11732987, “Enantioselective OTUD7B fragment discovery through chemoproteomics screening and high-throughput optimisation” (Communications Chemistry, 2025).
Values without a mark were called inactive.

What was measured:
Test in all cases: log2 ratio of Biotin-Ahx-Ub-VS probe labelling (compound/DMSO); higher = less target engagement, active = hit call of the paper (q ≤ 0.05, log2 ratio ≤ -1)
Settings in all cases: treatment time: 3 h
[1] = compound: ClCC(=O)NC1CCCc2ccccc12
Outline: (§1)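 HEK293T lysate (495 µg per sample, in Tris/CHAPS/IGEPAL buffer with protease inhibitors) was treated in triplicate with compound at 50 or 200 µM or with DMSO for 3 h. It was then treated with Biotin-Ahx-Ub-VS (0.5 µM final) for 1 h. Labelled DUBs were NeutrAvidin-enriched, digested with LysC and trypsin, and run by diaPASEF LC-MS/MS. Median-normalised label-free quantities gave average log2 ratios compound/DMSO by unpaired t-test, using proteins with ≥2 unique peptides.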

[2] = compound: ClCC(=O)NC1CCOc2ccc(Cl)cc12
Outline: as §1

[3] = compound: ClCC(=O)NC1CCSc2ccccc12
Outline: as §1

[4] = compound: ClCC(=O)N[C@H]1CCCc2ccccc12
Outline: as §1

[5] = compound: Fc1ccc(N2CCN(c3nc4c(CN(C(CCl)=O)CC4)cn3)CC2)cc1.Cl.Cl
Outline: as §1

Chain of UniProt Q9Y5K5 (Q9Y5K5 whole entry): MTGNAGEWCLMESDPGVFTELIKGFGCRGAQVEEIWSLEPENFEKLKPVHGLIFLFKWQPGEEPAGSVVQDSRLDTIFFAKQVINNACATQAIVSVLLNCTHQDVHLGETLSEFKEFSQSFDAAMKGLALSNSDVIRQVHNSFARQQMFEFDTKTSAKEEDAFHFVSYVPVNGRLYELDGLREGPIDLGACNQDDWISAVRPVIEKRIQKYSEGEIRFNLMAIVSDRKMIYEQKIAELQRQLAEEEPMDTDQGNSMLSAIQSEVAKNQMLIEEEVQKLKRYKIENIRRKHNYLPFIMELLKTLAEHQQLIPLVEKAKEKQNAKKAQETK
Chain of UniProt Q5T2D3 (Q5T2D3 whole entry): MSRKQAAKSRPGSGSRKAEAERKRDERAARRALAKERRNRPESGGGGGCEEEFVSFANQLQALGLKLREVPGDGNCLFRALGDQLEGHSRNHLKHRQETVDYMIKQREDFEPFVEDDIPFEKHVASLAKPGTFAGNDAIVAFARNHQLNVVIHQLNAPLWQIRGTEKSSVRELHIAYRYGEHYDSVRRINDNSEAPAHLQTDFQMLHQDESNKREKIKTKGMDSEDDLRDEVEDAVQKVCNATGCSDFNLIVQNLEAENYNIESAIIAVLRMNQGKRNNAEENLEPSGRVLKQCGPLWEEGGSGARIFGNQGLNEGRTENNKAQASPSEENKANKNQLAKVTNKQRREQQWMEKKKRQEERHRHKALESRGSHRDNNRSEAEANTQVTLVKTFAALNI
Chain of UniProt Q70EL1 (Q70EL1 whole entry): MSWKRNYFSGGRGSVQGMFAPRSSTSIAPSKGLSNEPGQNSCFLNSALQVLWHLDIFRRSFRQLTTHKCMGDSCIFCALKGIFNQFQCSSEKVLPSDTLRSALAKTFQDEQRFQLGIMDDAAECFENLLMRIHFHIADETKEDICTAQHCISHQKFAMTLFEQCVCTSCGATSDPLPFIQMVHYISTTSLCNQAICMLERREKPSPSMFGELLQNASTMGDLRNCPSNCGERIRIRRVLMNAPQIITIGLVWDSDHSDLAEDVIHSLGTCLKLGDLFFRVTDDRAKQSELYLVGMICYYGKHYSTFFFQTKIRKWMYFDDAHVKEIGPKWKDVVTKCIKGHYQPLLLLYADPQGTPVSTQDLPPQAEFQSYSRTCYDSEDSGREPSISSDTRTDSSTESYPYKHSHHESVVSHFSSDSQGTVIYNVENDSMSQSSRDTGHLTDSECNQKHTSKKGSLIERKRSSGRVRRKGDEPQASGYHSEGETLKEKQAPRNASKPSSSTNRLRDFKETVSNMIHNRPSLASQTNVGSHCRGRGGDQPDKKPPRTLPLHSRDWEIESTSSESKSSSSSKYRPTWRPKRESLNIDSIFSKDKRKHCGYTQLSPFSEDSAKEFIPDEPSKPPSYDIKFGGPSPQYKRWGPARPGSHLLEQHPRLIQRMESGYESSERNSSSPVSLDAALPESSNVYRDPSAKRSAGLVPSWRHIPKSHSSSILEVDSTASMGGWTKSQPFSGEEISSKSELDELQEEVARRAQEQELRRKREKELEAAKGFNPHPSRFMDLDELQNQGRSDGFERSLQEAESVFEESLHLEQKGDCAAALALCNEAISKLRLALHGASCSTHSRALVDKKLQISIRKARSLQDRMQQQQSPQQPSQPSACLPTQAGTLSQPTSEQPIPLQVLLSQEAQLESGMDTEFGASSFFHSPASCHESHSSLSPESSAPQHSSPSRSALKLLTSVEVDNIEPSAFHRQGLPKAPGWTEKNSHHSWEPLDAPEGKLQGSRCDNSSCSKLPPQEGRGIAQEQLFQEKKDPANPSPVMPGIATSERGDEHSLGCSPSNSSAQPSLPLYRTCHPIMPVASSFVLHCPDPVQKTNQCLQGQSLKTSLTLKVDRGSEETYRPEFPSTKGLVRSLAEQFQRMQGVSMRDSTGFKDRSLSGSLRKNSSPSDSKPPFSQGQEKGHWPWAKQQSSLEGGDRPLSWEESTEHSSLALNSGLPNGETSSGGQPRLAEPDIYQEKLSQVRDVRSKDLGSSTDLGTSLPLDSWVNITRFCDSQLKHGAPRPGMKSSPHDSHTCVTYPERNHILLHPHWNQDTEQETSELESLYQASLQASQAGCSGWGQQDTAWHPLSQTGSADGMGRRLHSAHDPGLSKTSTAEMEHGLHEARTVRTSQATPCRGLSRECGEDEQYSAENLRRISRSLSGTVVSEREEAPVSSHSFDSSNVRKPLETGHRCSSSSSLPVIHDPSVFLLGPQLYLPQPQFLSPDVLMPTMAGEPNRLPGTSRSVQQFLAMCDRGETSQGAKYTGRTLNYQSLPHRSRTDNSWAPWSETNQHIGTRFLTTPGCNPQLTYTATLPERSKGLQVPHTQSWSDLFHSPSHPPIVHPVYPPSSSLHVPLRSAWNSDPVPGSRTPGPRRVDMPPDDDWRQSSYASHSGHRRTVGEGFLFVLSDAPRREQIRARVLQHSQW
Chain of UniProt Q4G0A6 (Q4G0A6 whole entry): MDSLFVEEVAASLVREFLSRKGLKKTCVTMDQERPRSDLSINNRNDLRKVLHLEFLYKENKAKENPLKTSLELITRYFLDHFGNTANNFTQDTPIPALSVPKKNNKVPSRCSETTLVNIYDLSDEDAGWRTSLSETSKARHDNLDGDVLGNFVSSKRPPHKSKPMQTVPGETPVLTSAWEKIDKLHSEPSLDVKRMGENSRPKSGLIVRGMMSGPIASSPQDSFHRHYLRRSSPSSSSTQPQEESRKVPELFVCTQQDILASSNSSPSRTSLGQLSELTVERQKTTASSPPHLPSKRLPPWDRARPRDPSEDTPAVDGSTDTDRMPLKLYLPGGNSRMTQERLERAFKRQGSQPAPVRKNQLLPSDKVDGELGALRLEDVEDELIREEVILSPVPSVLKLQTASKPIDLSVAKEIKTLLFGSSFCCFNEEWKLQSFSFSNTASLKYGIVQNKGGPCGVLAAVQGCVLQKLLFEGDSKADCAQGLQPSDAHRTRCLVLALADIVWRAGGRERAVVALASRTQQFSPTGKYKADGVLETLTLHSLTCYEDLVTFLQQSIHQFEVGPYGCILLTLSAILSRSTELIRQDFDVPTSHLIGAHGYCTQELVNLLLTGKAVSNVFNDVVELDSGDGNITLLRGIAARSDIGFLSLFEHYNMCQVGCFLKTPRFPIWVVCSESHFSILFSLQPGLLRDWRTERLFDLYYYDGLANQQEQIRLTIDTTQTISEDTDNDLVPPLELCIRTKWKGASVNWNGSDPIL
Chain of UniProt Q5VVQ6 (Q5VVQ6 whole entry): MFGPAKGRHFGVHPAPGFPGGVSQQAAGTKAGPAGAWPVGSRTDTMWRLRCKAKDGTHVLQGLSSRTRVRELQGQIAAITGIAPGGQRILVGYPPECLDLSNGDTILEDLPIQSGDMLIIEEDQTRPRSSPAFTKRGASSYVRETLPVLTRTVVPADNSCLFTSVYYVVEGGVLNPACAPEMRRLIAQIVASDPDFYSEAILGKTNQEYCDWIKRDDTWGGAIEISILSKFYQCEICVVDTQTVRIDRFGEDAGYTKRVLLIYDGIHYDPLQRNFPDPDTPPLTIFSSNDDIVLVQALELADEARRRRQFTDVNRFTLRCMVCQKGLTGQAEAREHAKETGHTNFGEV
Chain of UniProt O00303 (O00303 whole entry): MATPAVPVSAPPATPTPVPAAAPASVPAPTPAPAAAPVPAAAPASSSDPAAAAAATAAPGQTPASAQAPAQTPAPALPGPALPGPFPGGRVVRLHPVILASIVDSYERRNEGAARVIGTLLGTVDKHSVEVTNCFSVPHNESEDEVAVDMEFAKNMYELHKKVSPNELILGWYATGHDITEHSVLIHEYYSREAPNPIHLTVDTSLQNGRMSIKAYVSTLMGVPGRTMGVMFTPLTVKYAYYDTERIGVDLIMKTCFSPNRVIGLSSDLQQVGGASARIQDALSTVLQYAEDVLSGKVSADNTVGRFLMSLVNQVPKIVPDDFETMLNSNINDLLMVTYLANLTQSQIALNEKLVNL
Chain of UniProt O75317 (O75317 whole entry): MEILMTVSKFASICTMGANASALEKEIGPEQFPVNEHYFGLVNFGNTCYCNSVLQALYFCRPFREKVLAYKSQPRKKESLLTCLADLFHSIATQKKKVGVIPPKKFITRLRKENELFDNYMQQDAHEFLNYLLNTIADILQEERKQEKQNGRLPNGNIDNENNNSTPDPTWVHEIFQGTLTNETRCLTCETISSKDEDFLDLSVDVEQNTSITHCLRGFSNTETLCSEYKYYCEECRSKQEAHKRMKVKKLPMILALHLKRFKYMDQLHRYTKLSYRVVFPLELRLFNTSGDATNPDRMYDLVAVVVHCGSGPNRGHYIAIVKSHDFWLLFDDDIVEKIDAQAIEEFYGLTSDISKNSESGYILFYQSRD
Chain of UniProt P51665 (P51665 whole entry): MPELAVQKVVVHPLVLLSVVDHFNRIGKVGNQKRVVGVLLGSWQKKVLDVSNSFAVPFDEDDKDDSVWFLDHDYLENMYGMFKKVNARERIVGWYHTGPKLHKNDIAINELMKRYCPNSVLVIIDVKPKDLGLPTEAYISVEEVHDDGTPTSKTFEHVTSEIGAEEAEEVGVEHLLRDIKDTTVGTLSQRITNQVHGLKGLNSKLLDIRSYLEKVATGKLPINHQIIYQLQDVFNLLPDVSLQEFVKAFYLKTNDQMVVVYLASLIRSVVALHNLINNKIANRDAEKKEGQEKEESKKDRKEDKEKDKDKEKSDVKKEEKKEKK
Chain of UniProt P54252 (P54252 whole entry): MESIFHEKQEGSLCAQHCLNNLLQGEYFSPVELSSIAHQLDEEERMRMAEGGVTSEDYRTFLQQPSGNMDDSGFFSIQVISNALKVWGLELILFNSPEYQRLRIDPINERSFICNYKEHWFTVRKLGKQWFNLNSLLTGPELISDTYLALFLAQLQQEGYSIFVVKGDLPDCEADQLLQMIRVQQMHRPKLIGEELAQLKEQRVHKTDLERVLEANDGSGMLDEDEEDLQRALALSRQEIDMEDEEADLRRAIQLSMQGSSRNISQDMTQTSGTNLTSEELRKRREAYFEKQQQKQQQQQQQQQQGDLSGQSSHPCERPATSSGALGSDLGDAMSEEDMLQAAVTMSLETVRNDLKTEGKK

Target	log2 ratio of Biotin-Ahx-Ub-VS probe labelling ([1]; compound concentration: 50uM)	log2 ratio of Biotin-Ahx-Ub-VS probe labelling ([1]; compound concentration: 200uM)	log2 ratio of Biotin-Ahx-Ub-VS probe labelling ([2]; compound concentration: 50uM)	log2 ratio of Biotin-Ahx-Ub-VS probe labelling ([2]; compound concentration: 200uM)	log2 ratio of Biotin-Ahx-Ub-VS probe labelling ([3]; compound concentration: 50uM)	log2 ratio of Biotin-Ahx-Ub-VS probe labelling ([3]; compound concentration: 200uM)	log2 ratio of Biotin-Ahx-Ub-VS probe labelling ([4]; compound concentration: 50uM)	log2 ratio of Biotin-Ahx-Ub-VS probe labelling ([4]; compound concentration: 200uM)	log2 ratio of Biotin-Ahx-Ub-VS probe labelling ([5]; compound concentration: 50uM)	log2 ratio of Biotin-Ahx-Ub-VS probe labelling ([5]; compound concentration: 200uM)
USP15 (UniProt Q9Y4E8)	-0.0996	-0.0168	-0.328	-0.255	0.00954	-0.189	-0.0873	-0.249	-0.441	-1.58 (active)
UCHL5 (UniProt Q9Y5K5)	-0.182	-0.0853	-0.308	-0.472	0.0503	-0.365	-0.0983	-0.443	-0.226	-1.37 (active)
USP24 (UniProt Q9UPU5)	-0.0627	-0.259	-0.0337	-0.691	0.0214	-0.445	0.184	-0.614	-0.726	-2.07 (active)
YOD1 (UniProt Q5VVQ6)	-0.158	0.159	-0.167	-0.318	0.161	-0.174	0.362	-0.265	0.0837	-0.394
USP54 (UniProt Q70EL1)	-0.548	0.0905	0.326	0.176	0.0467	0.0947	-1.58 (active)	-0.206	-0.663	0.547
MINDY4 (UniProt Q4G0A6)	0.639	-0.0583	-0.0698	0.0712	0.832	-0.691	0.216	0.204	0.258	0.516
ATXN3 (UniProt P54252)	-0.0534	-0.164	-0.0955	-0.25	0.24	-0.293	-0.316	-0.596	-0.648	-2.72 (active)
PRPF8 (UniProt Q6P2Q9)	-0.0294	-0.0682	-0.217	-0.0207	0.0298	-0.0215	0.0787	-0.0553	-0.0417	-0.137
USP12 (UniProt O75317)	-0.289	-0.199	-0.354	-0.202	-0.191	-0.363	-0.253	-0.148	-0.289	-1.16 (active)
UniProt Q5T2D3	-0.177	0.0818	-0.361	-0.177	-0.0329	-0.156	-0.0344	-0.199	-0.00755	-0.416
OTUD4 (UniProt Q01804)	-1.22 (active)	-1.53 (active)	-0.449	-1.11 (active)	-1.2 (active)	-1.84 (active)	-1.48 (active)	-1.79 (active)	-0.0534	-0.739
EIF3F (UniProt O00303)	-0.228	0.0219	-0.17	0.0998	-0.0176	0.00311	-0.292	0.0431	0.028	0.0109
USP7 (UniProt Q93009)	-0.0886	-0.205	-0.182	-0.301	0.0569	-0.25	0.0324	-0.432	-0.507	-1.83 (active)
PSMD7 (UniProt P51665)	-5.4	-0.933	-1.46	0.606	0.408	0.0589	1.77	0.0535	-0.177	-1.73
